# Experimental data from the supplement of paper PMC8728848.
# Many of the other results were omitted from the sample, so the strongest signals are more common in it than they were.
# Legend:
# Assay in all cases: glycan array binding signal (z-score within array); higher = stronger binding
# Settings in all cases: glycan notation: IUPAC condensed, linker removed
# [1] = system: Gal(a1-2)Gal
# Method in brief: (§1)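 From the Consortium for Functional Glycomics database, 3228 arrays were curated, keeping only those whose protein sequence was available. Binding is given as a within-array Z-score averaged across arrays sharing a protein sequence and across linkers. Negative Z-scores can be read as non-binding.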
# [2] = system: Gal(a1-3)Gal(b1-3)GlcNAc(b1-2)Man(a1-3)[Gal(a1-3)Gal(b1-3)GlcNAc(b1-2)Man(a1-6)]Man(b1-4)GlcNAc(b1-4)GlcNAc
# Method in brief: as §1
# [3] = system: Gal(a1-3)Gal(b1-3)GlcNAc(b1-6)GalNAc
# Method in brief: as §1
# [4] = system: Gal(a1-3)Gal(b1-3)GlcNAc
# Method in brief: as §1
# [5] = system: Gal(a1-3)Gal(b1-4)GlcNAc(b1-2)Man(a1-3)[Gal(a1-3)Gal(b1-4)GlcNAc(b1-2)Man(a1-6)]Man(b1-4)GlcNAc(b1-4)GlcNAc
# Method in brief: as §1
# [6] = system: Gal(a1-3)Gal(b1-4)GlcNAc(b1-2)Man
# Method in brief: as §1
# [7] = system: Gal(a1-3)Gal(b1-3)[Fuc(a1-4)]GlcNAc(b1-2)Man(a1-3)[Gal(a1-3)Gal(b1-3)[Fuc(a1-4)]GlcNAc(b1-2)Man(a1-6)]Man(b1-4)GlcNAc(b1-4)GlcNAc
# Method in brief: as §1
substance,measurement,setting,value
Epa22,glycan array binding signal (z-score),[1],-0.244
"Wza (Escherichia coli), P0A930",glycan array binding signal (z-score),[2],0.652
LcI (Legionella pneumophila),glycan array binding signal (z-score),[3],4
same,glycan array binding signal (z-score),[4],4.41
same,glycan array binding signal (z-score),[5],0.12
same,glycan array binding signal (z-score),[6],-0.012
"SiiE (Salmonella typhimurium), A0A0H3NVH0",glycan array binding signal (z-score),[4],0.637
Actinohivin (Actinomycete K97),glycan array binding signal (z-score),[7],0.526
"SpGH101 (Streptococcus pneumoniae), Q8DR60",glycan array binding signal (z-score),[7],0.17
